Assay outcomes deposited in PubChem BioAssay by National Center for Advancing Translational Sciences (NCATS).
A selection: hits, their analogues and other compounds. The true share with any hit is near 12%.
G9a inh: G9a (human) methyltransferase inhibition; Q96KQ7; G9a H3K9 monomethylation, AlphaScreen, 2 h; Potency, µM (series often up to 102 µM), inactives show at the highest dose activity, negative = inhibition, actives largely listed as inhibitors; hit rate 8.8% among 350,000; also: potency is read from the fitted curve at half-maximal effect; % is scaled to controls: 0 for no effect and ±100 for the full control effect; nearly all actives have a fitted effect of over 75% in size
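AlphaScreen detection with an anti-monomethyl H3K9 antibody quantified product after a 2 h room-temperature reaction containing 500 nM biotinylated H3K9 peptide, 20 µM SAM and 20 nM enzyme, which had been preincubated 15 min with compound.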
BAZ2B block: BAZ2B (human) inhibition; Q9UIF8; AlphaScreen BAZ2B-H3K14Ac peptide displacement; hit rate 4.4% among 360,000; Potency, µM (top dose mostly 114 µM), for inactives: top-dose activity change, negative = inhibition, hits mostly inhibitors; also: potency is read from the fitted curve at half-maximal effect; % is scaled to controls: 0 for no effect and ±100 for the full control effect; nearly all actives have a fitted effect of over 60% in size
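AlphaScreen luminescence quantifies BAZ2B engagement of H3K14Ac peptide; the protein and biotinylated peptide are both at 50 nM final, buffer PBS pH 7.4 with 0.01% Tween-20, all steps at room temperature.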
PLK1 PBD inh: inhibitors of human PLK1 polo-box domain binding. Plk1 PBD binding of FITC phosphopeptide, fluorescence polarization. Potency, µM, without a hit: max response, negative = inhibition, usual class: inhibitors. hit rate 2.8% among 360,000. AID 720504; also: potency is read from the fitted curve at half-maximal effect; series mostly up to about 57 µM; % is scaled to controls: 0 for no effect and ±100 for the full control effect; nearly all actives have a fitted effect of over 65% in size
PI5P4K alpha inh: inhibitors of human PI5P4K alpha. PI5P4Kalpha enzyme, ADP-Glo luminescence, 60 min; stronger effect = lower value. P48426. hit rate 1.2% among 330,000. max response, %; active = max response of -50% or lower; inconclusive = between -30% and -50%; inactive = -30% or higher; also: value at the top dose of about 77 µM; % is scaled to controls: 0 for no effect and ±100 for the full control effect
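Enzyme plus substrate dispensed, test compounds pinned in, then ATP (5 microM final) added. After 60 min at RT, ADP-Glo reagent 1 for 45 min and reagent 2 for 30 min preceded luminescence imaging.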
JMJD2A Tudor: JMJD2A Tudor domain (human) inhibition; AlphaScreen JMJD2A-Tudor / H3K4me3 peptide binding; Potency, µM (doses to about 114 µM), for inactives: at the highest dose activity change, negative = inhibition, usual class: inhibitors; hit rate 4.4% among 390,000; also: potency is read from the fitted curve at half-maximal effect; % is scaled to controls: 0 for no effect and ±100 for the full control effect; nearly all actives have a fitted effect of over 50% in size
HP1b chromo inh: blocks HP1-beta chromodomain binding to methylated histone tails. P83916. AlphaScreen HP1-beta / biotin-H3K9me3 peptide binding. Potency, µM (highest dose often 114 µM), for inactives: at the top dose activity change, negative = inhibition, actives largely listed as inhibitors. hit rate 0.56% among 390,000. AID 540317; also: potency is read from the fitted curve at half-maximal effect; nearly all actives have a fitted effect of over 70% in size
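Compound inhibition of the preformed complex between 50 nM HP1-beta and 50 nM biotinylated H3K9me3 peptide was read by AlphaScreen. Buffer was PBS pH 7.4 with 0.01% Tween-20. Incubations ran 30 min at room temperature, with 10 ug/mL donor/acceptor beads.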
An asterisk follows results filed as active; ? = inconclusive; · = no result given; [ ] = remark or other dose. Unless noted, calls follow the shape of the dose curve; as a rule, active = well fitted curve in the direction sought with a large enough effect; inconclusive = small, poorly fitted or top-dose-only effect, or another doubt; inactive = no such curve, though single readings can be large; an effect the other way counts as inactive or inconclusive.

SMILES	G9a inh	BAZ2B block	PLK1 PBD inh	PI5P4K alpha inh	JMJD2A Tudor	HP1b chromo inh
COc1ccc(C2c3c(oc4ccccc4c3=O)C(=O)N2CCN2CCOCC2)cc1OC (stereo not drawn)	·	·	-2.6%	0.0	2.3%	13.8%
Cc1cccc(-n2c(-c3ccoc3C)n[nH]c2=S)c1	6.31µM*	-11.4%	-8.7%	2.0	8.91µM*	-16.6%
CCC(C)[C@H]1CNCCN1CC1(c2ccccc2)CC1 (stereo partly drawn)	13.4%[2.33 µM]	9.6%	-1.5%	-2.6	-21.8%	37.8%
CC1CCN(C(=O)CN2CCSc3ccc(S(=O)(=O)N(C)C)cc32)CC1	-1.3%[59 µM]	-11.1%	·	·	-14.1%	25.8%[57 µM]
CC(=O)Oc1ccc(C(=O)OCC(=O)c2c(N)n(C)c(=O)n(C)c2=O)cc1OC(C)=O	50.1µM*	-24.6%	?	-4.6	8.9%	21.5%
CCC(Nc1ccc(OC)cc1)C(=O)N/N=C/c1ccc([N+](=O)[O-])cc1 (stereo not drawn)	?	44.7µM*	-4.5%	2.3	?	-19.8%
COCCOc1ccc(C(F)(F)F)cc1NC(=O)Cc1ccc(S(=O)(=O)N2CCOCC2)s1	-4.4%[0.501 µM]	-4.6%	-1.7%	13.7	-17.9%	23.7%
Cn1c(=O)[nH]c(NCCc2ccc(O)cc2)c([N+](=O)[O-])c1=O	·	·	2.0%	-71.4*	-11.8%	23.7%
CCc1ccc(CSc2nc(-c3ccccc3F)nc3c2Cc2c(CO)cnc(C)c2O3)cc1	1.7%[59 µM]	-23.5%	·	·	-4.4%	44.4%
O=C(O)/C=C/C(=O)Nc1ccc(N2CCOCC2)nc1N1CCOCC1	8.91µM*	-21.5%	?	-6.3	-33.8%	?
COC(=O)c1ccn(CSc2cc(Cl)ccc2Cl)n1	15.7%[12.7 µM]	13.1%	23.8µM*	0.1	8.8%	50.0%
COC(=O)COc1ccc2c(c1)O/C(=C\c1ccco1)C2=O	25.1µM*	?	-7.9%	-4.6	?	-18.9%
CSCCC(NC(=O)c1ccccc1)C(=O)OCC(=O)Nc1ccc(C)c(Cl)c1 (stereo not drawn)	?	13.1%	21.2µM*	-9.9	-89.3%[57.1 µM]	?
O=c1c2ccccc2nnn1CSc1nnc(-c2cccs2)n1Cc1ccccc1	17.8%[59 µM]	-3.5%	29.9µM*	-17.1	?	?
CC(C)(C)c1cc(-c2ccccc2)n[nH]1	·	1.1%	-5.7%	5.1	-7.0%	42.8%
COc1ccc(/C=C2/CCCC(CN(C)C)C2=O)cc1 (stereo not drawn)	·	·	23.8µM*	2.2	-24.3%	29.1%
CCN(CC)CCCNC(=O)c1c(C)oc2ncn(CC(C)C)c(=O)c12	-25.1%[59 µM]	9.0%[57.1 µM]	·	·	-10.0%	15.6%
CCN(CC)CCCNc1oc(/C=C/c2ccc(OC)c(OC)c2)nc1C#N	-8.4%[59 µM]	-1.9%	·	·	-14.8%	16.7%
O=C(Oc1ccc(N2C(=O)C3C4CCC(C4)C3C2=O)cc1)c1ccco1 (stereo not drawn)	27.6%	-14.5%	2.4%	-1.0	-2.8%	25.3%
CCOC(=O)CN1NC2(CCCCCCC2)NC1=S	2.24µM*	-20.7%	-0.5%	-3.2	28.2µM*	40.6%
COC(=O)c1ccc(C2c3c(oc4ccc(C)cc4c3=O)C(=O)N2Cc2ccc3c(c2)OCO3)cc1 (stereo not drawn)	0.5%[59 µM]	-5.6%	·	·	-12.4%	-0.1%
Brc1ccc(/C=N/Nc2nc3ccccc3o2)cc1	28.2µM*	-27.3%	1.8%	5.6	-14.2%	44.5%
O=C(NCC(=O)N1CCN(Cc2ccccc2)CC1)c1ccc(Br)cc1	·	-15.9%	0.2%	5.4	-11.7%	36.7%
CC1CCCCN1C(=O)c1ccc(CS(=O)(=O)Cc2ccccc2)cc1 (stereo not drawn)	56.0%	0.6%	-4.6%	14.3	0.7%	15.9%
CCOC(=O)C1CCCCN1Cc1ccc(F)cc1 (stereo not drawn)	10µM*	50.1µM*	-0.5%	·	4.47µM*	?
SMILES	G9a inh	BAZ2B block	PLK1 PBD inh	PI5P4K alpha inh	JMJD2A Tudor	HP1b chromo inh
COc1cc(-c2nn3c(-c4ccccc4)nnc3s2)cc(OC)c1OC	44.7µM*	0.9%	-6.9%	·	-21.1%	23.1%
CSc1ccc(CCNC(=O)c2cc3cc4cc(C)ccc4nc3s2)cc1	-3.9%[59 µM]	1.8%	·	·	?	14.1%[57 µM]
COc1ccc(NC(=O)CN2CCCN(S(=O)(=O)c3ccc(Br)cc3)CC2)c(OC)c1	?	?	·	·	-20.1%	3.5%
Cc1cccc(OCc2nnc(SCC(=O)Nc3ccc(N4CCOCC4)cc3)o2)c1	10.5%[59 µM]	1.0%	-15.8%	2.2	-4.8%	24.8%
COCCN(C(=O)COC(=O)CCC1CCCC1)c1c(N)n(Cc2ccccc2)c(=O)[nH]c1=O	?	10.0%	-9.4%	-0.5	-13.3%	6.9%
COc1ccc(OCCC(=O)NC2CCCCC2)cc1	9.8%	-7.2%	1.3%	0.8	3.5%	18.1%
COc1ccc(-c2cc(C(=O)NCC3CCCCC3)[nH]n2)c(C)c1	·	·	-9.3%	1.5	·	·
Cc1cc(OC(=O)c2ccccc2Cl)cc(=O)n1C	27.3%[12.7 µM]	-1.3%	26.7µM*	7.1	-4.5%	60.6%
CCN(C(=O)CSc1nc2n[nH]c(C)c2c(=N)n1-c1cccc(OC)c1)c1cccc(C)c1	-31.8%[59 µM]	?	·	·	?	28.7%
Cc1cccc(N2CCN(C(=O)CSc3ccsc3[N+](=O)[O-])CC2C)c1 (stereo not drawn)	?	39.8µM*	-5.4%	?	?	-36.1%
Cc1ccccc1N1C(=O)c2cc(N)ccc2N/C1=C\F	-2.4%[12.7 µM]	·	·	·	·	·
Cc1ccc(N2CC(C(=O)Nc3ccc(Br)cc3)CC2=O)cc1 (stereo not drawn)	-18.3%[59 µM]	-5.4%	·	·	-23.5%	35.9%
CCN(CC)c1nc(-c2nn[nH]n2)nc(N(CC)CC)n1	?	4.4%	-10.0%	1.2	89.1µM*	22.9%
CCOC(=O)C1CCCCN1Cc1cccc(F)c1 (stereo not drawn)	3.55µM*	50.1µM*	-0.5%	·	22.4µM*	?
CC(=O)N1CCOc2ccc(S(=O)(=O)Nc3cccc(C)n3)cc21	-13.7%	2.2%	42.3µM*	4.5	-22.6%	2.4%
COc1ccc(N2CCN(C(=O)CCC(=O)NNc3nc4ccccc4c4nc(C)nn34)CC2)cc1	22.4µM*	-0.6%	-15.5%	-2.0	-11.6%	29.4%
CC(=O)Nc1cccc(-c2cc(NC(C)=O)c3ncc(-c4ccc(C(C)=O)cc4)n3c2)c1	·	·	0.6%	3.2	·	·
O=C(Cn1c(-c2cccs2)cc2ccccc21)NCCCN1CCN(c2cccc(Cl)c2)CC1	?	25.1µM*	·	·	?	37.3%
N#CCCN(Cc1cccnc1)C(=S)NCc1ccco1	20µM*	-14.8%	-24.4%	3.1	-2.1%	1.7%
COc1ccc(-c2sc3ccccc3c2-c2ccc(OCCN3CCCCC3)cc2)cc1	·	·	-8.1%	6.9	44.7µM*	-15.0%
Cc1ccc(-c2n[nH]c(=S)n2/N=C/c2ccc(C)s2)cc1	2.6%[0.501 µM]	-37.1%	-17.3%	-7.3	?	29.7%
